Measurements as given in paper PMC4336329 (PLoS ONE, 2015).
The whole screen tested about 310,000 compounds, of which about 2,200 (0.71%) showed an effect of 50% or more. Effects have a minus sign here. The list comes from a sample in which strong results are over-represented; it also holds similar structures and randomly drawn compounds.

Biological target: human ether-à-go-go-related gene (hERG) potassium channel (human, UniProt Q12809)
Experiment: primary screen, population patch clamp on CHO cells stably expressing hERG; higher = less effect of the substance
Method: Briefly, Chinese hamster ovary (CHO) cells stably expressing the hERG channel were dislodged from tissue culture flasks and dispensed into PPC plates. […] During the recording, background leak currents were estimated by a 100 ms step to -80 mV from an initial holding potential of -70 mV and subtracted from the subsequent current measurement. The campaign was conducted in two phases using slight differences in recording protocol. In the first phase, the initial voltage pulse used a 100 ms step to -30 mV from a holding potential of -70 mV, a 2 s conditioning step to +25 mV, and a 2 s test step to -30 mV. During the second phase of the screen, the potential during the conditioning step was raised to +45 mV. In both phases of the campaign, a secondary voltage pulse was applied using the same parameters as the second phase initial pulse. The initial and secondary pulses were applied in the absence of compound, and upon application of 1 μM and 10 μM test concentrations. Small molecule effects on hERG current density were quantified by […].

Sequence of human ether-à-go-go-related gene (hERG) potassium channel (Q12809 whole entry, looked up): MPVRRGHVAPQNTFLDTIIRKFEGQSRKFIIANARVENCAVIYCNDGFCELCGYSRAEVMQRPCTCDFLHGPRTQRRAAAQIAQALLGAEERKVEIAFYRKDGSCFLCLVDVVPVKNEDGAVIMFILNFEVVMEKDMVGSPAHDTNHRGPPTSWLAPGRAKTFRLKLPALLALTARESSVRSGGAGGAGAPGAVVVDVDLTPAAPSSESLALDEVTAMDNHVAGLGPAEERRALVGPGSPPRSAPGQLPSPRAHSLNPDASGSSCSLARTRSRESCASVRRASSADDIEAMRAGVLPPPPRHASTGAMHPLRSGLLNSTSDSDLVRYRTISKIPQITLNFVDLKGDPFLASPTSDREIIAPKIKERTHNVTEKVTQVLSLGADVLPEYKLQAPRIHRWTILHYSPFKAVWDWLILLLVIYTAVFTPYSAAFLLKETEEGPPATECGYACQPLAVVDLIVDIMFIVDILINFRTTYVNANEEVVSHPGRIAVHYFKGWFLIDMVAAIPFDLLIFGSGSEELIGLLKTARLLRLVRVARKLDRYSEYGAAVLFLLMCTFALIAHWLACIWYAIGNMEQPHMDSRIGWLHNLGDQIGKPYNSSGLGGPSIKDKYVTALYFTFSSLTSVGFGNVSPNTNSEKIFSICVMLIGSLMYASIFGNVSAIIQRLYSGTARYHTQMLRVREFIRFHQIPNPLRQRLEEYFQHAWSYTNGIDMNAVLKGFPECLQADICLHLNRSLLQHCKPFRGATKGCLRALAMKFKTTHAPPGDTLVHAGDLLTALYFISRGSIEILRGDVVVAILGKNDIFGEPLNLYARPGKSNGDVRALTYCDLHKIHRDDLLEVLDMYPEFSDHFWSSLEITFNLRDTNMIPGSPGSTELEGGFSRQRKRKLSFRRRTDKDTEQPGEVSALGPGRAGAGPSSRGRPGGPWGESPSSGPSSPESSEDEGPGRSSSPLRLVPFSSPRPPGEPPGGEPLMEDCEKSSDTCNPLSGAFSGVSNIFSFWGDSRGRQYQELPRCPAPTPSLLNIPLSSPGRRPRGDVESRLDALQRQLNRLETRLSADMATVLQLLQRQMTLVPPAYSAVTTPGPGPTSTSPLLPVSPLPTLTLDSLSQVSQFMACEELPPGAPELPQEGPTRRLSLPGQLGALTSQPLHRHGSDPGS

Row | Compound | hERG current change (%, negative = inhibition) at 1uM
1 | Cn1cc(CC(=O)N2CCN(c3ccc(Cl)cc3)CC2)c2ccccc21 | -0.545%
2 | COc1ccccc1N1CCN(CCCCOc2c(OC)cccc2OC)CC1.O=C(O)C(=O)O | -38.6%
3 | COc1ccc(/C=C2\SC(=S)N(CC(=O)NC3CCS(=O)(=O)C3)C2=O)cc1 (stereo not drawn) | 17.2%
4 | Nc1c(Sc2ccccc2)c(=O)[nH]c(=O)n1Cc1ccccc1 | -13.3%
5 | N#Cc1cc([N+](=O)[O-])ccc1N1CCCC1 | -12.3%
6 | COc1cc(CN2CCC(n3nccc3NC(=O)CCCc3ccccc3)CC2)ccc1F | 9.25%
7 | Cc1ccc(NC(=O)/C(C#N)=C/c2ccsc2)c(C)c1 | 15.6%
8 | CSc1ccc(/C=C(/NC(=O)c2ccccc2)C(=O)NCCCn2ccnc2)cc1 | -15.6%
9 | COc1cc(NC(=S)NCc2cccnc2)cc(OC)c1 | 15.1%
10 | CC(=O)N1CCN(c2ccc(NC(=O)c3ccc(Cl)c([N+](=O)[O-])c3)cc2)CC1 | 5.32%
11 | Cc1ccc(C(=O)NC2CCN(C(=O)Nc3ccc(F)cc3)CC2)cc1 | 8.68%
12 | N=c1c(C(=O)NCc2ccc3c(c2)OCO3)cc2c(=O)n3ccccc3nc2n1Cc1cccnc1 | -51.5%
13 | O=C1CCN(CCc2ccccc2)CCN1[C@H](CSc1ccccc1)c1ccccc1 | -72.2%
14 | CCCc1[nH]n(-c2ccc([N+](=O)[O-])cc2)c(=O)c1C=NCCc1ccc(OC)c(OC)c1 | 4.23%
15 | O=C(NNS(=O)(=O)c1ccc(F)cc1)C1CC(c2cccnc2)=NO1 (stereo not drawn) | 14.8%
16 | CCN(CC)C(=O)CN1C(=O)COCC1=O | 5.42%
17 | COc1cc(-c2nc3cnccc3n2C)cc(OC)c1OC | 2.44%
18 | CCc1ccc(NC(=O)CSCCN2C(=O)c3ccccc3C2=O)cc1 | -8.99%
19 | COc1cc(S(=O)(=O)NCC2OCCc3ccccc32)ccc1-n1cnnn1 (stereo not drawn) | -7.28%
20 | CCOC(=O)C(CC)Sc1nc2c(c(=O)[nH]c(=O)n2C)n1C/C=C(/C)Cl (stereo not drawn) | -56.9%
21 | O=S(=O)(NCCN1CCCC1)c1ccc(Br)cc1 | 3.89%
22 | COc1ccc(CN2CCC(CO)(Cc3cccc(C(F)(F)F)c3)CC2)cc1Cn1cccn1 | -35.3%

Row | Compound | hERG current change (%, negative = inhibition) at 1uM
23 | CCc1ccccc1NC(=O)CCNS(=O)(=O)c1cc(Br)cnc1N | 0.979%
24 | Cc1cc(CN2CCC(n3nccc3NC(=O)c3ccccc3Cl)CC2)cc(C)c1O | -64.4%
25 | COc1cc(C(CCN2CCOCC2)c2c(OC)cc(OC)c3c(C)cc(=O)oc23)cc(OC)c1OC (stereo not drawn) | -70.3%
26 | Cc1[nH]c(=O)[nH]c(=O)c1S(=O)(=O)Nc1cccc([N+](=O)[O-])c1C | 11.5%
27 | CC(=O)OC1CC[C@]2(C#N)[C@H]3CC[C@]4(C)[C@H](C5C=CC(=O)O5)CCC4(O)C3CCC2(O)C1 (stereo partly drawn) | 12.9%
28 | COc1ccc(C(=O)NC2CC2)cc1OC1CCN(Cc2ccccc2)CC1 | -82.9%
29 | Cc1cc(C)cc(NC(=O)C(OC(=O)c2cccs2)c2ccccc2)c1 (stereo not drawn) | 16.7%
30 | CC(=O)Nc1ccc(-c2nnc(SCc3ccccc3C#N)n2C)cc1 | -5.5%
31 | Cc1cc(C)c(CN2CCN(Cc3ccc(C)o3)C(CCO)C2)c(-n2cccn2)c1 (stereo not drawn) | -70.9%
32 | CCOC(=O)Cc1csc(NC(=O)/C=C\c2ccccc2Cl)n1 | 7.16%
33 | Cc1c(C(=O)N(C)Cc2ccccc2)oc2ccc(S(=O)(=O)N3CCCC3)cc12 | -0.449%
34 | CCCOc1ccc(CSC2=NCCN2)cc1[N+](=O)[O-] | -53.5%
35 | CCC(CC)C(=O)c1c[nH]c(C(=O)NCc2ccncc2)c1 | 10%
36 | CC(=O)N1CCN(CCN=CC2=C(O)CC(c3ccco3)CC2=O)CC1 (stereo not drawn) | 2.39%
37 | Cc1ccc(CN2CCN(Cc3ccccn3)CC2CCO)cc1 (stereo not drawn) | -5.1%
38 | Cc1cccn2c(=O)c3cc(C(=O)NC4CCCC4)sc3nc12 | 2.15%
39 | COc1ccc(C(=O)NC2CCC(O)CC2)cc1S(=O)(=O)NCc1ccc(Cl)cc1 (stereo not drawn) | -0.258%
40 | CC1CCN(C(=O)C2CCN(CCCc3ccccc3)CC2)CC1.O=C(O)C(=O)O | -23.5%
41 | COc1ccccc1NC(=O)CN1CCN(CC(=O)Nc2ccc3c(c2)OCO3)CC1 | -67.3%
42 | CCOc1ccc(NC(=O)CN2CCN(CC(=O)Nc3cccc(F)c3)CC2)cc1 | -97.2%
43 | CC1(C)CC(=O)C2=C(C1)NC(=S)C(C#N)C21CCCCC1 (stereo not drawn) | 10.1%
44 | COc1ccccc1N1CCN(CCCCCCOc2ccc(F)cc2)CC1 | -7.53%

Row | Compound | hERG current change (%, negative = inhibition) at 1uM
45 | O=C(O)c1ccccc1-c1ccccc1C(=O)NCc1ccco1 | 13%
46 | COc1cccc(C(=O)N/N=C/c2ccc(OC3CSC3)cc2)c1 | 12.7%
47 | CN1CCN(c2ccccc2NC(=O)c2ccc([N+](=O)[O-])cc2Cl)CC1 | 0.769%
48 | CCOc1cc(C(=O)NC(C)c2ccncc2)cc(OCC)c1OCC (stereo not drawn) | -1.97%
49 | Cl.OC(COc1ccc(Cl)cc1)CN1CCCCC1 (stereo not drawn) | -29.8%
50 | CN1/C(=C\C=C(C#N)C#N)C(C)(C)c2ccccc21 | 2.94%
51 | CCN1/C(=C/c2ccc3cc(C)ccc3[n+]2CC)Sc2ccccc21.[I-] | -100%
52 | O=C(c1sc2cc(Cl)ccc2c1Cl)N1CCN(CCc2ccccn2)CC1 | -36.6%
53 | Cc1cc[n+](CC(=O)Nc2cc(C(F)(F)F)ccc2Cl)cc1.[Cl-] | 5.29%
54 | COC(=O)c1cc(Br)c(=O)n(Cc2ccc(OC)c(OC)c2)c1 | 16.7%
55 | Cc1cc(Br)ccc1OCCN1CCCC1.O=C(O)C(=O)O | -7.85%
56 | O=C(CSc1nc2ccccc2c(=O)n1Cc1ccco1)N1CCN(c2ccccc2)CC1 | -83.6%
57 | CCn1cc(C(=O)NCCCN2CCCCCC2)c(=O)c2cc(S(=O)(=O)N3CCc4ccccc4C3)ccc21 | -24.5%
58 | COc1ccc(NC(=O)NC2(C(=O)N3CCCC(C)C3)CCCCC2)cc1 (stereo not drawn) | 14.1%
59 | CCCCSc1nnc(-c2ccc(NC(=O)CCc3ccccc3)cc2)n1C | 19.5%
60 | CCn1nc(C)c(CN2CCC(C(=O)Nc3cccc(-c4cccc(F)c4)c3)CC2)c1C | -6.47%
61 | CC(C)Cc1ccc(C(C)C(=N)N)cc1.Cl (stereo not drawn) | 10.2%
62 | O=C(CN1CCN(S(=O)(=O)c2ccccc2)CC1)Nc1ccccc1C(=O)NC1CC1 | 1.22%
63 | Nc1nnc(C(F)(F)F)s1 | 4.92%
64 | CC1CCC/C(=C\Nc2ccc(C(=O)O)c(O)c2)C1=O (stereo not drawn) | 9.19%
65 | COc1ccc(-n2c(Cc3cccn3C)nnc2SCC(=O)Nc2cc(Cl)ccc2OC)cc1 | -50.9%
66 | COc1ccc(CN2CCCC(CNC(=O)c3ccc(F)cc3)C2)c(C)c1C (stereo not drawn) | -46.2%

Row | Compound | hERG current change (%, negative = inhibition) at 1uM
67 | CCOC(=O)C1(CCOc2ccccc2)CCN(Cc2ccc(C#CCCO)cc2)CC1 | 0.161%
68 | Cc1ccccc1OCC(O)CN1CCC(C)CC1.Cl (stereo not drawn) | -6.73%
69 | Nc1c2c(nc3ccn(-c4ccccc4)c(=O)c13)CCCCC2 | -37.1%
70 | Cc1ccc(C)c(NC(=S)N2CCN(CCO)CC2)c1 | 5.15%
71 | O=C1c2ccccc2C(=O)N1CCn1ccnc1 | 17.7%
72 | CCN(CC)CCN(Cc1cc2ccc(C)cc2[nH]c1=O)C(=O)Nc1ccc(Cl)cc1 | -78.4%
73 | CCOC(=O)C1(CCOc2ccccc2)CCN(Cc2ccc(C(=O)OC)cc2)CC1 | -15.5%
74 | Cc1cc2c(cc1C)[n+](C)cn2CC(O)COCC1CC=CCC1.[I-] (stereo not drawn) | 11%
75 | CCOC(=O)C(CC)Sc1ccc2nnc(CCNS(=O)(=O)c3ccccc3)n2n1 (stereo not drawn) | 3.33%
76 | O=C(CCS(=O)(=O)Cc1ccccc1)N1CCc2ccccc2C1 | 8.69%
77 | COc1cc(Br)c(C(=O)c2nccc3cc(OC)c(OC)cc23)cc1OC | 10.6%
78 | Cl.O=C(CN1CCN(C2CCCCC2)CC1)Nc1cccc2ccccc12 | 4.28%
79 | COc1ccc(OC)c(NC(=O)CSc2nnc(CNC(=O)COc3ccc(Cl)cc3)o2)c1 | 2.4%
80 | O=C(Nc1ccnn1C1CCN(Cc2ccc(O)c(Cl)c2)CC1)C1CCCC1 | -6.39%
81 | CCN1CCN(c2ncnc3scc(-c4ccc(C)cc4)c23)CC1 | 3.26%
82 | CCC(=O)c1ccccc1OCCCN1CCC(Cc2ccccc2)CC1.O=C(O)C(=O)O | -87%
83 | Cc1ccccc1OCCC(=O)Nc1ccc(S(=O)(=O)N(C)C2CCN(C)CC2)cc1 | 20.4%
84 | Cc1nc2sccn2c(=O)c1CCN1CCC(=C(c2ccccc2)c2ccc(F)cc2)CC1 | -78.8%
85 | Cc1cccc(CN2CCC(C(=O)Nc3cccc(-c4cccc(F)c4)c3)CC2)n1 | -66.1%
86 | CCN(C(=O)CSc1nnc(NC2CCCCC2)s1)C1CCS(=O)(=O)C1 (stereo not drawn) | 2.2%
87 | O=C(NC1CCCCC1)N1CCC(c2nc3ccc(Cl)cc3[nH]2)CC1 | 6.29%
